# This is a sample that favours compounds with a hit; in the whole collection about 19% have one here.
# DT40 TDP1 CPT: growth inhibition of DT40 Tdp1-/-;hTDP1 cells with camptothecin (screen for TDP1 inhibitors); chicken DT40 Tdp1-/-;hTDP1 cells + 20 nM CPT, ATP luminescence, 48 h; Potency, µM (highest dose often 46.2 µM), for inactives: at the top dose activity change, negative = growth inhibition, actives largely listed as inhibitors; 420,000 tested, 12% active; further: potency means the concentration at half of the fitted maximal effect; nearly all actives have a fitted effect of over 55% in size
#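 Chicken DT40 Tdp1-/- cells complemented with human TDP1, 400 cells/well, exposed to compounds plus 20 nM camptothecin for at least 48 h at 37 C; viability read as ATP content by CellTiter-Glo luminescence.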
# HT1080-NT tox: kills 2HG-producing HT-1080-NT fibrosarcoma cells | AID 686970 | 360,000 tested, 1.6% active | HT-1080-NT fibrosarcoma viability, CellTiter-Glo ATP luminescence, 48 h | Potency, µM (titrated, usually from 46.1 µM), for the others: at the top dose activity, negative = less viability, actives largely listed as cytotoxic;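 further: NT is the 2HG producing partner of a matched IDH1 knockdown line; potency means the concentration at half of the fitted maximal effect; 0% = DMSO-treated cells and -100% = media-only wells without cells; nearly all actives have a fitted effect of over 55% in size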
#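 750 cells/well, RPMI + 5% FBS; 2 h settle, compound pin-transfer, 48 h at 37 degrees C. CellTiter-Glo 10 min RT, luminescence. Normalized to DMSO and media-only wells.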
# HT1080 IDH1KD tx: HT-1080 IDH1 knockdown cell toxicity (counter line) | HT-1080 IDH1 knockdown viability, ATP luminescence, 48 h | Potency, µM (series often up to 46.1 µM), for the others: top-dose activity, negative = toxicity, most hits filed as cytotoxic | 360,000 tested, 2% active;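 further: potency means the concentration at half of the fitted maximal effect; 0% = DMSO wells and -100% = cell-free medium wells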
#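 In this qHTS, HT-1080 cells depleted of IDH1 are exposed for 48 h at 37 °C to compound titrations. Toxicity is scored from CellTiter-Glo luminescence, with DMSO as full viability and medium alone as none.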
# IL1B secr inh: blocks inflammasome-driven IL-1 beta release; THP-1 LPS/ATP IL-1B secretion, AlphaLISA, 16 h; active compounds read low; activity change, % at 57.5 µM; 360,000 tested, 4.7% active; in the data active means activity change below about -50%; inconclusive means mostly about -30% to -49%
#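 THP-1 cells pretreated 1 hr with compounds (up to 57.5 uM final), then stimulated with LPS (250 ng/mL final) plus ATP (1.25 mM final); secreted IL-1B measured by AlphaLISA after 16 hr, decreased signal indicating inhibition.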
# TDP1 cell noCPT: qHTS for Inhibitors of human tyrosyl-DNA phosphodiesterase 1 (TDP1): qHTS in cells in absence of CPT; Potency, µM (doses to about 46.2 µM), for inactives: at the top dose activity change, negative = growth inhibition, most hits filed as inhibitors; 420,000 tested, 15% active; AID 686978, 2013; DT40 Tdp1-/- hTDP1 cells, no CPT, ATP luminescence, 48 h; further: potency means the concentration at half of the fitted maximal effect; nearly all actives have a fitted effect of over 55% in size
#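 Cells were dispensed at 400 per well, compounds added by pin tool, plates incubated ≥48 hr at 37 °C, then CellTiter-Glo added for 30 min at room temperature before luminescence reading. Line: DT40 Tdp1-/- complemented with hTDP1; camptothecin omitted.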
# uPA surface inh: cell surface uPA generation inhibition; cell surface uPA generation assay, qHTS; 330,000 tested, 0.31% active; AID 540303; Potency, µM (highest dose often 38.3 µM), for the others: at the top dose activity change, negative = inhibition, actives largely listed as inhibitors; active means well fitted inhibition curve with a large enough effect; inconclusive means small, poorly fitted or top-dose-only effect; inactive means no such curve, though single readings can be large or run the other way; tested in mouse RAW 264.7 cells; further: potency means the concentration at half of the fitted maximal effect; nearly all actives have a fitted effect of over 55% in size
# Starred values were filed as active, the others as inactive; ? = inconclusive; · = no result shown. Unless noted, the call rests on the fitted dose curve; in most records, active means well fitted curve in the direction sought with a large enough effect; inconclusive means small, poorly fitted or top-dose-only effect, or another doubt; inactive means no such curve, though single readings can be large; an effect the other way counts as inactive or inconclusive. Unless noted, on the % scale 0 is the no-effect control and ±100 the full control effect.
SMILES,DT40 TDP1 CPT,HT1080-NT tox,HT1080 IDH1KD tx,IL1B secr inh,TDP1 cell noCPT,uPA surface inh
COc1cc(C=O)ccc1OCCOCCOc1ccc(Cl)cc1Cl,?,-6%,-6%,?,15µM*,3%
O=C(c1cc(Cl)nc2ccccc12)N(Cc1nnc(-c2ccc(Cl)cc2)o1)C1CC1,12µM*,-8%,-1%,-4,16µM*,1%
O=S(=O)(Nc1ncccn1)c1ccc(NC(=S)NCc2cccnc2)cc1,8%,21%,20%,13,4%,3%
COc1ccc(C(CC(=O)Nc2cc([N+](=O)[O-])ccc2OC)c2ccccc2)cc1 (stereo not drawn),16µM*,-1%,5%,17,?,5%
CCCNC(=O)C1(C)CCCN(Cc2ccc(C(F)(F)F)cc2)C1 (stereo not drawn),21µM*,?,8%,10,?,·
CC1(C)C=Cc2c(cc3occ(-c4ccc5c(c4)OCO5)c(=O)c3c2O)O1,0%,·,·,·,-1%,·
CN(Cc1ccccc1)CC(O)COc1ccc(CNCCc2ccncc2)cc1 (stereo not drawn),?,?,?,-59*,?,6%
Cc1cc2c(N=O)c(NO)ccc2[nH]1,7.3µM*,-19%,?,-2,6.5µM*,-13%
Cc1ccc(Sc2ccc(N3CCCC(C(=O)Nc4ccc(F)cc4F)C3)nn2)cc1 (stereo not drawn),15µM*,·,·,·,18µM*,·
C#CCOCCOCCOCCNc1nc(N2CCN(C(=O)CCCCCCCCCCNC(=O)[C@@H](CCC(=O)O)n3cc(CCCCCN)nn3)CC2)nc(N2CCN(C(=O)CCCCCCCCCCNC(=O)[C@@H](CCC(=O)O)n3cc(CCCCCN)nn3)CC2)n1,21%,3%,-3%,-13,-7%,18%
Cc1ccc(CNC(=O)c2cc3c(s2)-c2c(C)cccc2OC3)cc1,-27%,·,·,·,?,·
CN(Cc1ccccc1)C(=O)[C@@H]1CCCN1C(=O)OC(C)(C)C,-4%,10%,6%,-1,-13%,·
Cc1ccc2sc(C)[n+](CCO)c2c1,?,-3%,-21%,-71*,?,2%
O=C(NN=C1CCCC1)c1cccc(Br)c1,-4%,-13%,-3%,7,-1%,3%
CCOC(=O)C1CCN(C(=O)Cn2nc(CC)n3c(cc4occc43)c2=O)CC1,?,·,·,·,-23%,·
O=C(NC1(Cc2ccccc2)CCN(CCCc2ccccc2)C1=O)c1ccccc1 (stereo not drawn),0.65µM*,-7%,-19%,-18,1.2µM*,?
COc1ccc(-n2nnnc2C(c2ccccc2)N2CCN(C/C=C/c3ccccc3)CC2)cc1 (stereo not drawn),21µM*,?,?,-55*,?,·
CCOC(=O)c1c(C)[nH]c(C)c1S(=O)(=O)N1CCN(c2ccc(F)cc2)CC1,-14%,4%,-1%,-7,?,7%
CCC(=O)N1CCC1(C)C(=O)Nc1nccs1 (stereo not drawn),-6%,21%,13%,43,?,·
Cc1c(CCO)sc[n+]1CC(=O)c1ccccc1,0.56µM*,·,·,·,?,·
CCOc1cc(C#N)c(NC(=O)c2ccco2)cc1OCC,12µM*,?,?,21,6.5µM*,-20%
CCN(CC)C(=O)c1sc(NC(=O)c2ccoc2C)c(C(=O)OC)c1C,?,-5%,-2%,?,21µM*,4%
Cc1ccc(NC(=O)CCSCCc2ccccn2)cc1,16%,27%,5%,5,-1%,-2%
O=C(NCCCO)/C(=C\c1ccco1)NC(=O)c1ccco1,19%,5%,1%,-3,-1%,16%
CC(=O)c1ccc(S(=O)(=O)Nc2cccc(-c3ccc(N4CCOCC4)nn3)c2)cc1,?,?,-26%,-25,?,-5%
SMILES,DT40 TDP1 CPT,HT1080-NT tox,HT1080 IDH1KD tx,IL1B secr inh,TDP1 cell noCPT,uPA surface inh
COCC(C)NC(=O)c1ccc(N(C)C)cc1 (stereo not drawn),9%,22%,11%,-18,0%,0%
Cc1coc2cc3oc(=O)c(CC(=O)NCc4ccc(F)cc4)c(C)c3cc12,6.5µM*,·,·,·,5.8µM*,·
CC(C)OC(=O)c1cc2c(ccn2C)n1CC(=O)N1CCC(Cc2ccccc2)CC1,?,-28%,?,-8,21µM*,-6%
Cc1onc(C(=O)N2CCC(Cc3ccccc3)CC2)c1[N+](=O)[O-],?,5.8µM*,10µM*,-5,?,?
COc1cc(NC(=O)C(CC(C)C)N2Cc3ccccc3C2=O)cc(OC)c1 (stereo not drawn),-15%,·,·,·,?,·
CCOC(=O)CCNC(=O)N1CCCC(N(C)CCc2ccc(OC)c(OC)c2)C1 (stereo not drawn),-6%,1%,-1%,11,6%,-13%
CCOc1ccc(NC(=O)c2cc(=O)[nH]c3ccccc23)cc1,?,-6%,-5%,7,0%,0%
COc1ccc(C)c(-n2c(=O)n(Cc3ccccc3)c(=O)c3[nH]cnc32)c1,-10%,12%,0%,-13,-19%,?
Cc1ccc(N2CC(C(=O)Nc3cccc(S(=O)(=O)N4CCOCC4)c3)CC2=O)cc1 (stereo not drawn),-14%,2%,2%,-2,-22%,·
CCCN(CCC)C[C@@H]1CCCCN1CCNC(=O)N1c2ccccc2C(=O)Nc2cccnc21,-8%,·,·,·,-5%,·
O=C(Nc1ccc2oc(-c3ccccc3)nc2c1)c1ccc2ccccc2c1,?,·,·,·,-7%,·
COCCN1C(=O)Cc2c1nc(N)c1c(N)nc(N3CCN(c4ccc(F)cc4)CC3)c(C#N)c21,8.2µM*,0%,-4%,35,2.1µM*,5%
CC(C)(C)c1ccc(S(=O)(=O)N2CCN(C(=O)C3CCC3)CC2)cc1,8.2µM*,2%,1%,12,18µM*,11%

# Screening data: PubChem BioAssay, National Center for Advancing Translational Sciences (NCATS)
